Measurements published in PubChem BioAssay AID2284100 (EPA ToxCast).
Calls of active or inactive are those of the source. Rule for the calls: active = hit-call score of the fitted dose curve at least 0.9, where 1 is the maximum; inactive = score below 0.9.

biological target: human KDR (VEGFR2) Receptor Tyrosine Kinase, KDR (gene 3791) (UniProt P35968); assay: ERF_FR_ENZ_hKDR: Eurofins (ERF) Enzymatic Radiometric [Km ATP] KinaseProfiler LeadHunter Assay for human KDR (VEGFR2) Receptor Tyrosine Kinase
Description: ERF_FR_ENZ_hKDR is a biochemical, single-readout assay that uses extracted gene-proteins in a cell-free assay. Measurements were taken 1 hour after chemical dosing in a 96-well plate. See KDR (VEGFR2) Human RTK Kinase Enzymatic LANCE Assay [Km ATP], Cerep.ERF_FR_ENZ_hKDR is an assay component calculated from the ERF_FR_ENZ_hKDR assay. It is designed to measure enzyme activity using a type of enzyme reporter as detected by fluorescence intensity with LANCE technology.Data from the assay component ERF_FR_ENZ_hKDR was analyzed at the assay endpoint, ERF_FR_ENZ_hKDR, in the positive analysis fitting direction relative to DMSO as the negative control and baseline of activity. Using a type of enzyme reporter, loss-of-signal activity can be used to understand changes in enzymatic activity as they relate to gene KDR. To generalize the intended target to other relatable targets, this assay endpoint is annotated to the kinase intended target family, where the subfamily is receptor tyrosine kinase.
KDR (h) is incubated with 8 mM MOPS pH 7.0, 0.2 mM EDTA, 0.33 mg/mL myelin basic protein, 10 mM MgAcetate and [gamma-33P]-ATP (specific activity and concentration as required). The reaction is initiated by the addition of the Mg/ATP mix. After incubation for 40 minutes at room temperature, the reaction is stopped by the addition of phosphoric acid to a concentration of 0.5%. […]

Chain of human KDR (VEGFR2) Receptor Tyrosine Kinase, KDR (gene 3791) (P35968 whole entry, looked up): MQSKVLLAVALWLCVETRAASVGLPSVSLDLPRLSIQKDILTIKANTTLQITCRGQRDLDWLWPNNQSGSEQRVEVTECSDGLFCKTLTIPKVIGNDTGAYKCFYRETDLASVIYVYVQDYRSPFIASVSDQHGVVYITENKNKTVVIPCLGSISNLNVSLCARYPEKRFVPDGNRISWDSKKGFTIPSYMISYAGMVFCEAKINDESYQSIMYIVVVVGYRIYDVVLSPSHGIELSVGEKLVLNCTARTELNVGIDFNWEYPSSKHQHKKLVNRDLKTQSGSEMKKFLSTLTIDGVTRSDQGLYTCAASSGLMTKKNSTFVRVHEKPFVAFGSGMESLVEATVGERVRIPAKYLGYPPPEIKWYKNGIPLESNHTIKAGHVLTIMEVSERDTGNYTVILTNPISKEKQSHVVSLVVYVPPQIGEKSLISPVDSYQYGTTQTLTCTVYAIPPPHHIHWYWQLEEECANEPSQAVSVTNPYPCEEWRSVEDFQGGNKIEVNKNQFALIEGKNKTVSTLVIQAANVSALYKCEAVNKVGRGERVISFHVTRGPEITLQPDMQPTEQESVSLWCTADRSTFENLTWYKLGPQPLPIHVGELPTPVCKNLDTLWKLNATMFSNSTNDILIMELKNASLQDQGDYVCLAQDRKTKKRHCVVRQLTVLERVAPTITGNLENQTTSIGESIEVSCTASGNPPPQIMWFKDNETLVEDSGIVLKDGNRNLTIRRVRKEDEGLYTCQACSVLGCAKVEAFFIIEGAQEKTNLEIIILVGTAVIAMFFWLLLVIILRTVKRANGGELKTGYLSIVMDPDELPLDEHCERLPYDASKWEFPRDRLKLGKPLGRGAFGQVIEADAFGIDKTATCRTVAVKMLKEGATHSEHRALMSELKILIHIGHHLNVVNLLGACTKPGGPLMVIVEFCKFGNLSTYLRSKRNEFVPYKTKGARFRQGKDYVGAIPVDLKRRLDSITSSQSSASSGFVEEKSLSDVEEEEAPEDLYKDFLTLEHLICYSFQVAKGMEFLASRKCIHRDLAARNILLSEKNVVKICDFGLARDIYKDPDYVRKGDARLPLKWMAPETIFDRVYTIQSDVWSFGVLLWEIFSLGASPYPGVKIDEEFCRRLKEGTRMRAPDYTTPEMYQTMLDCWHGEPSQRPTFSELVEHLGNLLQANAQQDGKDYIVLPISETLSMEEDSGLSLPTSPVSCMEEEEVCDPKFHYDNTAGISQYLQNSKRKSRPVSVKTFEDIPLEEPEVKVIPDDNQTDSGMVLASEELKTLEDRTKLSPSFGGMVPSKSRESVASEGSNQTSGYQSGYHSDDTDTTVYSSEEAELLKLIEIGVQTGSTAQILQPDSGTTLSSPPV

SMILES | AC50
O=C(/C=C/c1ccc(O)cc1)CC(=O)/C=C/c1ccc(O)cc1 | 2.39 µM (active)
